# Several values for one entry are separate records, joined by “and”; a condition that tells them apart may be missing. Equal values may be shown once. Inconclusive results are not listed. Values without a mark were called inactive. Activity calls are given as the source filed them. Calls come from the whole dose curve; as a rule, active = well fitted inhibition curve with a large enough effect; inconclusive = small, poorly fitted or top-dose-only effect; inactive = no such curve, though single readings can be large or run the other way.
# Test: Primary qHTS for inhibitors of nuclear receptor binding SET domain protein 2 (NSD2) in an RCH-ACV wild type WT cells (2C) (AID 1645877); note: nearly all actives have a fitted effect of over 70% in size
# Details: RCH-ACV (leukaemia line) NSD2 WT (2C) viability, CellTiter-Glo, 72 h; series mostly up to 44.9 µM; activity change, negative = cell killing: at the top concentration
# Source text: Assay Provider: Jonathan D. Licht, MD
# University of Florida College of Medicine, Gainesville, FL
# Mutations in epigenetic regulators are common in relapsed pediatric acute lymphoblastic leukemia (ALL). Here, we uncovered the mechanism underlying the relapse of ALL driven by an activating mutation of the NSD2 histone methyltransferase (p.E1099K). […] Correction of this mutation restored glucocorticoid sensitivity. The transcriptional response to glucocorticoids was blocked in NSD2 mutant cells due to depressed glucocorticoid receptor (GR) levels and the failure of glucocorticoids to autoactivate GR expression. […] Pre-treatment of NSD2 p.E1099K cell lines and PDX samples with PRC2 inhibitors reversed glucocorticoid resistance in vitro and in vivo.
# High-throughput drug screening of isogenic RCH-ACV cell lines was performed at the National Center for Advancing Translational Science (NCATS), National Institutes of Health as previously described (1). Briefly, isogenic RCH-ACV NSD2 p.E1099K mutant (9B) and WT cells (2C) were plated at 500 cells/well in a 1536-well plate with a 72-hour incubation with compounds prior to addition of CellTiter-Glo to assess cell viability. NCATS libraries screened include: NPC, MIPE 5.0, Kinase and NPACT. To determine compound activity in the qHTS assay, the concentration-response data for each sample was plotted and modeled by a four-parameter logistic fit yielding IC50 and efficacy (maximal response) values. The area under the curve (AUC) of the dose-response curve ensures both efficacy (magnitude of cell killing) and potency (concentration that elicits cell killing) are accounted for in the analysis of activity.
# 1. Tobie D Lee, Olivia W Lee, Kyle R Brimacombe, Lu Chen, Rajarshi Guha, Sabrina Lusvarghi, Bethilehem G Tebase, Carleen Klumpp-Thomas, Robert W Robey, Suresh V Ambudkar, Min Shen, Michael M Gottesman, Matthew D Hall. A High-Throughput Screen of a Library of Therapeutics Identifies Cytotoxic Substrates of P-glycoprotein. Mol Pharmacol. 2019, Nov;96(5):629-640.
# % is set by controls: 0 for no effect and ±100 for the full control effect; potency is the fitted concentration of half-maximal effect.
Compound,"activity change, negative = cell killing",Potency,outcome
CC[C@H]1C2CC3[C@@H]4N(C)c5ccccc5[C@]45C[C@@H]([C@H]2[C@H]5O)N3[C@@H]1O,-18%,–,–
CN1C(=O)[C@]23CC4C(C)(C)[C@@]5(C[C@@]41CN2CC[C@@]3(C)O)C(=O)Nc1c5ccc2c1OC=CC(C)(C)O2 (stereo not given in full),-21.9% [at 17.3 µM],–,–
COc1cc2c(cc1O)C1(C)CCC(O)C(C)(C)C1CC2=O (stereo not given),-13%,–,–
Cc1sc2c(c1C)C(c1ccc(Cl)cc1)=NC(CC(=O)Nc1ccc(O)cc1)c1nnc(C)n1-2 (stereo not given),–,129 nM (active) and 296 nM (active),–
CC[C@@H]1/C=C/C=C/C[C@H](C)C(O)[C@](C)(O)C(=O)[C@H](C)C(O)[C@H](C)C(=O)[C@H](C)[C@@H](O)[C@H](C)/C=C/C(=O)O[C@H]2[C@@H](C)[C@@H](CC1)O[C@]1(O[C@H](C[C@H](C)O)[C@H](C)CC1=O)[C@@H]2C (stereo not given in full),–,0.138 µM (active),–
C[C@]12CC[C@H](O)C[C@H]1CC[C@@H]1[C@@H]2[C@H](O)C[C@]2(C)[C@@H](c3ccc(=O)oc3)CC[C@]12O,–,0.0459 µM (active),–
COC[C@]12CN(C)C3C4[C@H](OC)[C@H]1C3(C(OC)C[C@H]2O)[C@H]1C[C@@]2(O)[C@H](OC(=O)c3ccccc3)[C@@H]1[C@]4(O)[C@@H](O)[C@@H]2OC (stereo not given in full),1.01%,–,–
CC(=O)OC[C@]12C[C@H](OC(=O)CC(C)C)C(C)=C[C@H]1O[C@@H]1[C@H](O)[C@@H](OC(C)=O)[C@@]2(C)[C@@]12CO2,–,0.01 µM (active),–
CN1Cc2c(ccc3c2OCO3)[C@@H]2[C@H]1c1cc3c(cc1C[C@@H]2O)OCO3,–,2.26 µM (active),–
CO[C@H]1C[C@H](O[C@H]2CC[C@]3(C=O)[C@H]4CC[C@]5(C)[C@@H](C6=CC(=O)OC6)CC[C@]5(O)[C@@H]4CC[C@]3(O)C2)O[C@H](C)[C@H]1O,–,0.0893 µM (active),–
C=C1C(=O)OC2/C=C(\COO)CC/C=C(\COC(C)=O)CC(OC(=O)C(C)CC)C12 (stereo not given),–,3.55 µM (active),–
C[C@H]1CCC/C=C/C2C[C@H](O)C[C@H]2[C@H](O)/C=C/C(=O)O1 (stereo not given in full),–,163 nM (active) and 417 nM (active),–
Fc1cc(F)c2c(c1)[C@H]1C=CC[C@H]1C(c1cccnc1)N2 (stereo not given in full),–,8.17 µM (active),–
COC(=O)CC1CC2(C(=O)c3c(O)cccc3C2(O)C(=O)OC)C(C)O1 (stereo not given),2.08%,–,–
COc1ccsc1CNCC[C@@]1(c2ccccn2)CCOC2(CCCC2)C1,-28.2%,–,–
COc1ccc2c(c1)[nH]c1c(C)nccc12,–,8.2 µM (active),–
C/C=C1/CN2CC[C@]34C(=Nc5ccccc53)[C@@H]2C[C@@H]1[C@H]4C(=O)OC,-5.47%,–,–
CN1C(=O)CN=C(c2ccccc2Cl)c2cc(Cl)ccc21,-13.7%,–,–
C[C@]12CC[C@H](O)C[C@@H]1CC[C@@H]1[C@@H]2CC[C@]2(C)C(=O)CC[C@@H]12,-21.5%,–,–
C[C@]12CC[C@H](O)C[C@H]1CC[C@@H]1[C@@H]2[C@H](O)C(=O)[C@]2(C)[C@@H](c3ccc(=O)oc3)CC[C@]12O,–,0.0515 µM (active),–

Compound,"activity change, negative = cell killing",Potency,outcome
CC1=CC2/C=C(\C)CCC(O)C(O)C(O)CC(=O)C23C(=O)NC(CC(C)C)C3C1C (stereo not given),–,3.17 µM (active),–
CCOP(=O)(OCC)Oc1ccc2c(C)cc(=O)oc2c1,-26.3%,–,–
C[C@H]1O[C@@H](O[C@H]2CC[C@]3(CO)C4CC[C@]5(C)[C@@H](C6=CC(=O)OC6)CC[C@]5(O)[C@@H]4CC[C@H]3C2)[C@H](O)[C@H](O)[C@@H]1O[C@@H]1O[C@H](CO)[C@@H](O)[C@H](O)[C@H]1O (stereo not given in full),–,1.08 µM (active),–
C[C@H]1O[C@@H](n2cnc3c(N)ncnc32)C[C@@H]1O,-5.08%,–,–
CN(C)c1cc2c(cc1Sc1nc3c(N)nccc3n1CCNCC(C)(C)C)OCO2,–,365 nM (active) and 742 nM (active),–
COc1ccc(CCNCc2ccc(OC)c3ccccc23)cc1,–,16.3 µM (active),–
CC1=CC(=O)[C@@H](O)[C@]2(C)C3[C@@H](O)[C@@H]4OC(=O)[C@@H]([C@H]4C)[C@]3(C)C(=O)C[C@@H]12 (stereo not given in full),–,2.26 µM (active),–
C=C[C@H]1CN2CCC1C[C@H]2[C@H](O)c1ccnc2ccccc12 (stereo not given in full),-21.5%,–,–
C=C(C)[C@@H]1[C@H]2OC(=O)[C@H]1[C@]1(O)C[C@H]3O[C@]34C(=O)O[C@H]2[C@]14C,0.204%,–,–
COc1ccc(CC2C(=O)NC(C)C(=O)N(C)C3Cc4ccc(cc4)Oc4cc(ccc4OC4OC(CO)C(O)C(O)C4O)CC(C(=O)NC(C)C(=O)NC(CCC(=O)O)C(=O)N2C)N(C)C3=O)cc1 (stereo not given),–,4.88 µM (active),–
C=C1[C@@H](C)[C@H]2[C@H](Cc3ccccc3)NC(=O)[C@]23[C@H](OC(C)=O)/C=C/[C@](C)(O)C(=O)[C@@H](C)C/C=C/[C@H]3[C@@H]1O,–,0.258 µM (active),–
Cc1cccc([C@H](C)c2cnc[nH]2)c1C,-9.55% [at 91.9 µM],–,–
COc1ccc2c3c4n(c2c1)[C@@H](C=C(C)C)OOC(C)(C)C[C@@H]4N1C(=O)[C@@H]2CCCN2C(=O)[C@]1(O)[C@H]3OCC=C(C)C,-27.8% [at 17.3 µM],–,–
O=C1CN=C(c2ccccc2Cl)c2cc(Br)ccc2N1,–,12.9 µM (active),–
C=CC(C)(C)c1[nH]c2c(CC=C(C)C)cc(CC=C(C)C)cc2c1C[C@@H]1NC(=O)[C@H](C)NC1=O,-12.9%,–,–
N#Cc1ccc([C@H]2CCCC[C@H]2O)cc1C(F)(F)F,-9.17%,–,–
C[C@@]1(CO)[C@H](O)CC[C@@]2(C)[C@H]1CC[C@H]1C[C@@H]3C[C@@]12CC[C@]3(O)CO,–,2.84 µM (active),–
OCc1nnc2n1-c1ccc(Cl)cc1C(c1ccccc1Cl)=NC2,–,–,inactive
CN(C(=O)CN1C(=O)COc2cc(Cl)c(Cl)cc21)[C@@H](CN1CCCC1)c1ccc(-c2cccc(C(N)=O)c2)cc1,–,7.28 µM (active),–
C/C=C(\C)C(=O)OC1C2C3(C)CCC(OC4CC(OC)C(OC5OC(C)C(O)C(OC)C5O)C(C)O4)CC3CCC23OC32CCC(C(C)=O)C2(C)C1OC(=O)/C(C)=C/C (stereo not given),-23.1% [at 9.23 µM],–,–

# Source: PubChem BioAssay (NCATS)
